Screen size: about 21,000 compounds; fewer than 10 were called active.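 How the source made its calls: active means inhibition above 50% at the 20 µM single-dose screen; inactive means the rest.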 Only a sample is shown.
biological target: Alkaline phosphatase, tissue-nonspecific isozyme (Homo sapiens) (UniProt P05186); test: blockers of alkaline phosphatase TNAP activity – biochemical, colorimetric, phosphate release readout, primary screen (AID 614); conditions: purified TNAP, pNPP, malachite green phosphate absorbance; at 20 µM; active compounds read high
Sequence (P05186 whole entry, looked up): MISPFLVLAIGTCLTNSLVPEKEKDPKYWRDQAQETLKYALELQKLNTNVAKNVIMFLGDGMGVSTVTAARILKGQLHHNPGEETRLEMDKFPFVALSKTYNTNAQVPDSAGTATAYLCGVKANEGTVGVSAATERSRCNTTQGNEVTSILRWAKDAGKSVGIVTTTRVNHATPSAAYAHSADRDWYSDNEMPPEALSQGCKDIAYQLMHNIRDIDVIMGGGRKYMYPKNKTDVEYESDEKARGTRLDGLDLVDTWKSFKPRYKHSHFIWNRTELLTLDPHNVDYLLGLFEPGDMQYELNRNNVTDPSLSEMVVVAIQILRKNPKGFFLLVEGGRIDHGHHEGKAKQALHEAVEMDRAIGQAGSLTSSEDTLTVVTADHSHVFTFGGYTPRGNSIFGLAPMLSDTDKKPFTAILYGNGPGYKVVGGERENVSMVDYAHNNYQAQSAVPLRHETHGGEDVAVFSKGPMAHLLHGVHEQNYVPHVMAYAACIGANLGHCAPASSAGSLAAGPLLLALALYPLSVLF

inhibition, inactive:
CC1CCN(C(=O)Cn2cc(C(=O)c3ccco3)c3ccccc32)CC1 14.2%
O=C(c1ccccc1)N1CCN(C(=O)N2CCCCC2)CC1 -5.7%
CC1C(c2ccccc2)=[N+]([O-])C2(CCCC2)N1O (stereo not drawn) 12.6%
Cc1nonc1OCCn1nnnc1N 8.7%
O=C(OC(C(=O)NC1CCCC1)c1ccc(F)cc1)c1ccno1 (stereo not drawn) 0%
CCc1ccccc1NC(=O)CSc1nnc([C@@H](NC(=O)OC(C)(C)C)C(C)C)o1 4.3%
CC1OC2C(OC1C)N(S(C)(=O)=O)CCN2S(C)(=O)=O (stereo not drawn) 10%
O=C(CCN1C(=O)c2ccccc2C1=O)Nc1ccncc1 7.9%
CCOC(=O)CSc1nc2sc3c(c2c(=O)[nH]1)CC(C)(C)OC3 -12.8%
COc1ccc(-c2cc(C(F)(F)F)n3nc(C(=O)N4CCOCC4)c(Cl)c3n2)cc1 6%
C=C(Br)Cn1c(CCCC)nc2ccccc21 0%
COc1ccc(Br)cc1/C=N/n1c(C)nnc1C 8.2%
CCC(=O)Nc1sc(C(=O)N2CCCCC2)c(C)c1C#N -23.7%
CCCCNc1nc2ccccc2nc1NS(=O)(=O)c1cccs1 1.2%
COc1cc(C2C(C(=O)c3sc(C)nc3C)=C(O)C(=O)N2CCN(C)C)cc(OC)c1OC (stereo not drawn) 13%
Cc1cc(C)c(C#N)c(SCc2ccccc2C(=O)O)n1 -0.3%
CCCCc1nc2ccccc2c(=O)n1NC(=O)c1c(O)c2cccc3c2n(c1=O)CC3 4.4%
Cc1ccc2cc(C#N)c(SCC(=O)NCC3CCCO3)nc2c1C (stereo not drawn) 8.6%
COc1ccc2c(c1OC)C(=O)OC2c1c(O)nc(SC)n(-c2ccccc2)c1=O (stereo not drawn) -0.7%
Cc1ccc2c(NC(=O)C3CC3)cccc2n1 9.9%
O=c1c(F)cn(C2CCCO2)c(=O)n1Cc1ccccc1Cl (stereo not drawn) 7.7%
COCCNC(=O)c1ccccc1-c1nc(-c2ccccc2Cl)no1 1.6%
Cc1cc(C)nc(N(C#N)CC(=O)Nc2ccccc2)n1 -15.3%
CCCCNC(=O)CSc1nccn1Cc1ccccc1 10.7%
CCC(C)NC(=O)N[C@@H](CCSC)C(=O)O (stereo partly drawn) 8.1%
O=C(Nc1cnccn1)c1cccnc1 6.7%
COc1ccc(-c2n[nH]c(C)c2-c2ccc(OC)c(OC)c2)c(O)c1 7.2%
c1nc(COc2nsnc2N2CCOCC2)cs1 5.5%
Cc1cc2ccccc2n2c(SCC(=O)N3CCN(C(=O)c4ccco4)CC3)nnc12 12.5%
CC(=O)Nc1cccc2c1[n+]([O-])c(C)c(C)[n+]2[O-] 2.9%
N#CCCN(CCC#N)c1nnc(-c2ccccc2)s1 0%
COc1ccc(Cn2cccc(NC(=O)Nc3ccc(C#N)cc3)c2=O)cc1 10.4%
CCOC(=O)CNC(=O)CSc1nnc(COc2ccc(Cl)cc2)n1CC 10.6%
CCc1nnc(NC(=O)c2nc3nccc(C)n3n2)s1 -4.2%
CNC(=O)c1cc2c(ccc3ccccc32)oc1=N 5.2%
CCN(c1ccccc1)S(=O)(=O)c1cccc(C(=O)O)c1 1.1%
CN(C)c1nc2n(c(=O)n1)CCO2 -3%
COc1ccccc1NC(=O)C1=C(C)NC2=C(C(=O)CCC2)C1c1ccc(C)o1 (stereo not drawn) -1.3%
C=CCc1cccc2cc(C(=O)N3CCN(C(=O)OCC)CC3)c(=O)oc12 5.5%
CC1Cc2ccccc2N1C(=O)CSc1nnc(-c2ccc(S(=O)(=O)N3CCCCC3)cc2)o1 (stereo not drawn) 12.2%
O=c1oc2c(CN3CCCCC3)c(O)ccc2c2c1CCCCC2 8.2%
CCn1c(SCC(=O)Nc2cc(C)c(Cl)cc2OC)nnc1-c1ccco1 10.5%
O=C(NC1CCCCC1)n1c(=O)oc2cc(S(=O)(=O)N3CCCCC3)ccc21 6.7%
Cn1c(SCC(=O)OC2CCCCC2)nnc1-c1ccc(S(=O)(=O)N2CCCC2)cc1 10.3%
O=C(NCc1cn2ccsc2n1)Nc1cccc(Cl)c1 0.5%
CCC1(C)N(O)C(C)(C)C(c2ccc(OC)cc2)=[N+]1[O-] (stereo not drawn) 8.5%
CCc1c(O)nc(SCC(=O)N2CCCCC2)n(-c2ccccc2C)c1=O 2.1%
Cc1ccc(C(C(=O)NCc2ccco2)N(CC2CCCO2)C(=O)Cn2nnc3ccccc32)cc1 (stereo not drawn) 8.3%
CC(C)=C(NC(=O)c1ccco1)C(=O)NCCc1nc2ccccc2[nH]1 9.6%
O=C(O)CCC(=O)N(Cc1ccco1)c1nc(-c2ccccc2)cs1 7.9%
COC(=O)COc1ccc(S(=O)(=O)Nc2ccc(NC(C)=O)cc2)cc1 11.9%
CCc1cccc(C)c1NC(=O)CSc1nnc(-c2ccco2)n1N 7.1%
C/C(O)=C\c1nc(=O)c2c(C)cc(C)nc2n1-c1ccccc1 10.5%
COc1ccccc1N1CCN(C(=O)c2ccc(S(=O)(=O)N3CCCCC3)cc2)CC1 11.7%
Cc1ccc(C(C)C)c(OCc2nnc(SCC(=O)Nc3nccs3)n2C)c1 -5.7%
NC(=O)C1CCN(C2OC(=O)c3ccccc32)CC1 (stereo not drawn) 0%
O=C(CSc1nnnn1-c1ccc2c(c1)CCC2)Nc1ccc2c(c1)OCCO2 -0.8%
O=C(CNCCO)NC12CC3CC(CC(C3)C1)C2 0%
Cc1nc(NC(CC(C)C)C(=O)O)c2nc(C)oc2n1 (stereo not drawn) -15%
O=C1c2oc3ccc(Br)cc3c(=O)c2C(c2cccc(F)c2)N1CCO (stereo not drawn) 10.1%
CC(C)C(=O)N1CCN(CCN=CC2=C(O)CC(c3ccco3)CC2=O)CC1 (stereo not drawn) 2.1%
CCOC(=O)c1c(NC(=O)CSc2nnc(C)c(=O)[nH]2)sc2c1CCC2 10.5%
COC(=O)C(NC(C)=O)(Nc1nc2c(s1)CCCC2)C(F)(F)F (stereo not drawn) 10.6%
